# Test results reported in PubChem BioAssay (NCATS).
# Results filed as inconclusive are left out. Values without a mark were called inactive. Calls follow the shape of the dose curve; as a rule, active = well fitted inhibition curve with a large enough effect; inconclusive = small, poorly fitted or top-dose-only effect, or effect the other way; inactive = flat fitted curve, though single readings scatter.
# Molecular target: ATP-dependent 6-phosphofructokinase (Trypanosoma brucei brucei) (UniProt O15648)
# Sequence (O15648 whole entry, looked up): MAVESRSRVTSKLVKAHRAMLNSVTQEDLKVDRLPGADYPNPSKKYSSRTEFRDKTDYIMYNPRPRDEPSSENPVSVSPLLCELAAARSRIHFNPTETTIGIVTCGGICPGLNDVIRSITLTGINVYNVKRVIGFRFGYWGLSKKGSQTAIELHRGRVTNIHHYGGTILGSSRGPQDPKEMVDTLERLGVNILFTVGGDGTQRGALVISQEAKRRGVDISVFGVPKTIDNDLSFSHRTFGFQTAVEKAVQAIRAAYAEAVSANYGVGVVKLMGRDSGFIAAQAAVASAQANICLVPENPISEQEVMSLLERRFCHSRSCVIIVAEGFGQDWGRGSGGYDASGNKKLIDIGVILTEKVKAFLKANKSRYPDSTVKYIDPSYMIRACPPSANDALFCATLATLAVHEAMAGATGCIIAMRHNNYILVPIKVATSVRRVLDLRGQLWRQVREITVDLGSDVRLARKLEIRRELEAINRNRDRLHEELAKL
# Experiment: qHTS Assay to Find Inhibitors of T. brucei phosphofructokinase: hit validation (AID 492961);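 also: luminescence reports ADP formed as PFK phosphorylates fructose-6-phosphate with ATP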
# Conditions: T. brucei PFK, ADP-Glo luminescence; series mostly up to 51.4 µM; activity change, negative = inhibition: at the top concentration
# Method in brief: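 Measures ADP output of PFK (1.25 nM) at 0.1 mM ATP, 0.5 mM F6P, pH 8.0 TEA buffer with 5 mM MgCl2. No-enzyme wells define full inhibition; uninhibited enzyme wells define zero.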
# % is scaled to controls: 0 for no effect and ±100 for the full control effect.
row,SMILES,"activity change, negative = inhibition"
1,NC(=S)N/N=C/c1cccnc1,4.16%
2,O=C(c1ccc(F)cc1)C1CCN(CCn2c(=S)[nH]c3ccccc3c2=O)CC1,3.74%
3,C#C[C@]1(O)CC[C@H]2[C@@H]3CCC4=CC(=O)CC[C@@H]4[C@H]3CC[C@@]21CC,-5.09%
4,Cc1cc(NS(=O)(=O)c2ccc(N)cc2)nc(C)n1,6.17%
5,CN1CCN(C2=Nc3ccccc3Sc3ccc(Cl)cc32)CC1,-1.63%
6,FC(F)(F)C(F)(F)C(F)(F)C(F)(F)C(F)(F)C(F)(F)C(F)(F)C(F)(F)Br,0.148%
7,O=C(NCCc1c[nH]c2ccccc12)c1cccnc1,0%
8,CCCCCCCC/C=C\CCCCCCCCN,-4.74%
9,O=C(Oc1cccc2cccnc12)c1ccccc1,13.3%
10,C#C[C@]1(O)CC[C@H]2[C@@H]3CCC4=Cc5oncc5C[C@]4(C)[C@H]3CC[C@@]21C,5.94%
11,O=C1C(O)=C(O)C(=O)C(O)=C1O,-11%
12,COc1cc(N)c(Cl)cc1C(=O)NC1CCN(Cc2ccccc2)CC1,-0.149% [at 24.3 µM]
13,NCCNC(=O)c1ccc(Cl)cn1,0%
14,C=CCN1CCc2nc(N)sc2CC1,-13.7%
15,CC(=O)NO,-3.76%
16,CN1CCN(c2cc3c(cc2F)c(=O)c(C(=O)O)cn3-c2ccc(F)cc2)CC1,4.2%
17,COc1cc(O)c(C(=O)c2ccccc2)cc1S(=O)(=O)O,-7.68%
18,COc1ccc(CCN(C)CCCN2CCc3cc(OC)c(OC)cc3CC2=O)cc1OC,6.49%

row,SMILES,"activity change, negative = inhibition"
1,Oc1ccc(Cl)cc1Cc1cc(Cl)ccc1O,-7.24%
2,CC(C)(C)NC[C@H](O)COc1cccc2c1CCCC2=O,4.4% [at 24.3 µM]
3,Cc1cccc(C)c1NC(=O)CN1CCCC1,-5.65%
4,COC(=O)C(c1ccccc1Cl)N1CCc2sccc2C1 (stereo unspecified),-8.83%
5,Cc1c[nH]c2ccccc12,-6.19%
6,Cc1cc(CC(=O)O)c(C)n1-c1ccc(Cl)cc1,-6.24%
7,CCOC(=O)c1c(N)sc2c1CCN(Cc1ccccc1)C2,-8.47%
8,CC(=O)O[C@H]1C[C@@H]2CC[C@@H]3[C@H](CC[C@@]4(C)[C@H]3C[C@H]([N+]3(C)CCCCC3)[C@@H]4OC(C)=O)[C@@]2(C)C[C@@H]1N1CCCCC1,-1.89%
9,NC(=O)c1ccccc1O,0.419%
10,O=C(O)Cc1csc(-c2ccc(Cl)cc2)n1,9.38%
11,CCCCCCCCCCCCCC(=O)OC(C)C,2.38%
12,C[N+]1(C)CCC(=C(c2ccccc2)c2ccccc2)CC1,-0.963% [at 24.3 µM]
13,Cl/C(=C\n1cncn1)c1ccc(Cl)cc1Cl,-11.3%
14,C#C[C@]1(OC(C)=O)CC[C@H]2[C@@H]3CCC4=C/C(=N/O)CC[C@@H]4[C@H]3CC[C@@]21CC,-1.86%
15,CN1CCC(OC(c2ccccc2)c2ccccc2)CC1,9.92% [at 24.3 µM]
16,Cc1ncc(CO)c(C=O)c1O,-6.8%
17,CNCCc1ccccn1,3.25% [at 24.3 µM]
18,NCCNc1cccc2ccccc12,7.75%
